# In PubChem BioAssay AID463173 (ICCB-Longwood Screening Facility, Harvard Medical School, 2010):
# Among all 52,000 compounds or so, about 1,700 (3.3%) were called active. The list comes from a sample in which actives are over-represented; it also holds similar structures and randomly drawn compounds. A number with no mark means an inactive call. Rule as the data show it: active = survival mostly below about 52% (no sharp cut-off); inactive = mostly above about 56%.
# Tested on: Wild type
# Test: S. aureus survival, RN4220 and DeltatarO strains – OD600, teichoic acid synthesis inhibitors, primary screen (AID 463173)
# Conditions: S. aureus RN4220 wild type/DeltatarO growth, OD600, 18 h, active compounds read low, screened at 18.75 µg/mL (by protocol)
row,Structure (SMILES),survival
1,CCN1CCc2c(sc(NC(=O)CSc3ccccc3)c2-c2nc3ccccc3s2)C1,-6% (active)
2,O=C(Cc1ccccc1)NC1CC(=O)N(c2ccccc2)C1 (stereo unspecified),76%
3,Cc1ccc(OC(=O)c2cc(-c3ccc4c(c3)OCCO4)on2)c(C)c1,-6% (active)
4,O=C(Cn1c(SCC(=O)Nc2ccc(F)cc2)nc2ccccc21)NCc1ccc(F)cc1,63%
5,Cc1ccc(CCNC(=O)c2oc(=O)c3ccccc3c2-c2ccc(C)cc2)cc1,17%
6,COc1ccc(N2CC(NC(=O)/C=C\c3ccccc3)CC2=O)cc1 (stereo unspecified),101%
7,O=C(CCCCn1c(=O)c2ccccc2n(Cc2ccccc2Cl)c1=O)NCCc1ccccc1,132%
8,COc1ccccc1N1CCN(c2ncnc3c2nnn3C)CC1,129%
9,CCCCOc1ccc(S(=O)(=O)N2CCN(c3ccccc3OCC)CC2)cc1,112%
10,COc1ccc(C(=O)N2c3ccc(C)cc3C(C)(c3ccccc3)CC2(C)C)cc1 (stereo unspecified),45%
11,COc1ccc(CNC(=O)CSc2c3c(nc4ccc(Cl)cc24)CCCC3)cc1,76%
12,Cc1ccc(C)c(N2CCN(c3cc(C)nc4c(-c5ccc(Cl)cc5)c(C)nn34)CC2)c1,96%
13,CCOC(=O)c1ccc(NC(=O)CN2C(=O)c3cccnc3Sc3ccccc32)cc1,66%
14,CCOC(=O)c1cnc2c(ccc3ccccc32)c1Nc1ccc(OC)c(OC)c1,5% (active)
15,CCOC(=O)c1ccc(NC(=O)C2CCCN(c3ccc(Sc4ccc(C)cc4)nn3)C2)cc1 (stereo unspecified),80%
16,CCOC(=O)c1ccc(N2C(=O)c3n[nH]c(C)c3C2c2ccc(CC)cc2)cc1 (stereo unspecified),82%
17,CCCC(=O)n1nc(-c2cccnc2)nc1NCc1ccc(OC)cc1,86%
18,Cc1ccc2oc(-c3ccc(Cl)c(NC(=O)c4cc5ccccc5o4)c3)nc2c1,66%
19,CC(C)(C)NC(=O)CCSc1nc(-c2ccc3c(c2)OCO3)cc(C(F)(F)F)n1,4% (active)
20,O=C(Nc1cccc(C(F)(F)F)c1)c1cccs1,116%
21,Cc1ccc2c(c1)C(C)(c1ccccc1)CC(C)(C)N2C(=O)c1ccc(F)cc1 (stereo unspecified),-2% (active)
22,O=C(/C=C(/O)c1cccnc1)C(F)(F)F,86%
23,Cc1ccccc1CN1C(=O)c2ccccc2Sc2ccc(C(=O)NC(C)c3ccccc3)cc21 (stereo unspecified),81%
24,COc1ccc(CNC(=O)CSc2nc(-c3ccc(OC)cc3)cc(C(F)(F)F)n2)cc1,93%

row,Structure (SMILES),survival
1,CN(C)c1ccc(C(CNS(=O)(=O)c2ccc(F)cc2)N2CCCC2)cc1 (stereo unspecified),124%
2,CC(O)c1nc2ccccc2n1Cc1ccccc1 (stereo unspecified),100%
3,COc1cc(NC(=O)N2CCC(CN3CCc4ccccc4C3)CC2)cc(OC)c1,81%
4,COc1ccccc1N1CCN(c2nc3ccc(C)cc3n3nnnc23)CC1,133%
5,CCc1ccc(CNC(=O)CN2C(=O)CSc3c2c(C)nn3-c2ccccc2)cc1,125%
6,CC(=O)Nc1ccc(C(=O)N2CC(C)OC(C)C2)cc1 (stereo unspecified),133%
7,Cc1cccc(-n2c(SCC(=O)Nc3ccc(C)c(C)c3)nc3n[nH]c(C)c3c2=N)c1,76%
8,COc1ccccc1CNC(=O)c1c[nH]c2ccc(S(=O)(=O)Nc3cc(C)cc(C)c3)cc2c1=O,67%
9,O=C(NCc1ccccc1F)C(=O)NCC(c1ccc2c(c1)OCO2)N1CCOCC1 (stereo unspecified),71%
10,CC(C)Cn1c(=O)c2ccccc2n2c(CCC(=O)NCc3ccc(Cl)cc3)nnc12,92%
11,COc1ccccc1C(=O)Nc1ccc2oc(-c3cccc(Cl)c3Cl)nc2c1,100%
12,Cc1ccc(NC(=O)CN2C(=O)c3ccccc3Sc3ccc(C(=O)N4CCOCC4)cc32)c(Cl)c1,-6% (active)
13,O=C(Nc1c(C(=O)Nc2ccc(F)cc2)oc2ccccc12)c1ccccc1F,30%
14,O=C(C1CCN(S(=O)(=O)c2cccs2)CC1)N1CCN(c2ccccc2F)CC1,142%
15,COc1ccc(NC(=O)c2oc3ccccc3c2NC(=O)Cc2cccs2)cc1,90%
16,CCC(=O)N1CCc2cc(Br)cc(S(=O)(=O)N3CCC(C(=O)Nc4ccc(OC)cc4)CC3)c21,0% (active)
17,CC1CCN(C(=O)c2c(NC(=O)c3ccccc3F)sc3c2CCC(C(C)(C)C)C3)CC1 (stereo unspecified),-2% (active)
18,CCCCn1c(=N)n(CCOc2ccccc2OC)c2ccccc21,81%
19,COc1cc(OC)c(NC(=O)Cn2cnc3nc4c(cc3c2=O)CCCC4)cc1Cl,-6% (active)
20,CC(=O)NCCNc1nc2c(S(=O)(=O)c3ccc(C)c(C)c3)nnn2c2ccc(Cl)cc12,80%
21,CC(C)c1ccc(OC(=O)c2cc(-c3ccccc3)on2)cc1,106%
22,Cc1ccc(CNC(=O)CCc2c(C)c3ccc(O)c(C)c3oc2=O)cc1,87%
23,O=C(NCc1ccccc1Cl)c1cc(=O)[nH]c2ccc(S(=O)(=O)N3CCCCC3)cc12,83%
24,CSc1ncc(C(=O)NCc2cccc(C)c2)c(-c2ccccc2)n1,65%

row,Structure (SMILES),survival
1,COc1ccc(CCNC(=O)CCCn2c(SCC(N)=O)nc3cc4c(cc3c2=O)OCO4)cc1OC,81%
2,CCOc1ccc(NC(=O)Cn2c(=O)n(Cc3ccccc3)c(=O)c3sc4ccccc4c32)cc1,78%
3,COc1ccc(CCNC(=O)c2nc(SCc3ccc(F)cc3)ncc2Cl)cc1OC,86%
4,CC(C)(C)c1ccc(S(=O)(=O)N2CCC(c3ccncc3)CC2)cc1,120%
5,CCN1CCN(CCCNC(=O)c2cc3c(s2)-c2ccccc2OC3)CC1,84%
6,CCOC(=O)c1cc(-c2ccccc2)n(-c2cccc(C(=O)Nc3cc(OC)cc(OC)c3)c2)c1C,88%
7,COc1cccc(C(=O)NC2CCCC2)c1,103%
8,Cc1nc2nc(C)c(NS(=O)(=O)c3ccc(F)cc3)c(=O)n2[nH]1,81%
9,CCN(CC)C(=O)Cn1c(=O)cc(C)c2c(C)nn(-c3cccc(Cl)c3C)c21,85%
10,CCOc1ccc(CC(=O)NCCc2csc(-c3ccc(C(F)(F)F)cc3)n2)cc1,90%
11,O=C(CS(=O)(=O)c1cccc2nsnc12)N1CCN(c2ccc(F)cc2)CC1,97%
12,Cc1ccc(Cl)cc1N1CCN(C(=O)c2ccc(NC(=O)c3nsc4ccccc34)cc2)CC1,1% (active)
13,COc1ccc(N2CCN(c3oc(/C=C/c4ccc(F)cc4)nc3C#N)CC2)cc1,84%
14,CC(OC(=O)c1cc2sccc2n1C)C(=O)NCC1CCCO1 (stereo unspecified),107%
15,COc1ccc(Cl)cc1NC(=O)C1CCN(c2nnc(C)c3c(C)n(-c4ccccc4)nc23)CC1,66%
16,CC(C)CCNc1ncnc2c1nnn2Cc1ccccc1,111%
17,COc1ccc(-c2cc3nccc(-c4cc(Cl)c(C)cc4O)n3n2)cc1,82%
18,CCc1ccc(-c2cc(C)no2)cc1S(=O)(=O)Nc1ccc(C)cn1,14% (active)
19,CCC(C)NC(=O)c1ccc2c(c1)N(Cc1ccccc1)C(=O)c1ccccc1S2(=O)=O (stereo unspecified),85%
20,CCCN(C(=O)c1cc2c(s1)-c1c(C)cccc1OC2)c1ccc(OCC)cc1,95%
21,O=C(CSCc1cc(=O)c2ccccc2[nH]1)Nc1cccc(C(F)(F)F)c1,124%
22,Cc1ccc(CN2c3ccccc3-c3nc(SCC(=O)NCCc4ccccc4)ncc3S2(=O)=O)cc1,14% (active)
23,CCCCNc1nc2c(S(=O)(=O)c3ccc(Cl)cc3)nnn2c2ccsc12,89%
24,O=C(Nc1ccc2oc(-c3ccc4ccccc4c3)nc2c1)c1cc(Br)ccc1Cl,96%

row,Structure (SMILES),survival
1,CCC(=O)N(CCC(c1ccccc1)c1ccc2c(c1)OCO2)Cc1ccc(OC(C)C)cc1 (stereo unspecified),1% (active)
2,O=C(Cn1nnc2sc3c(c2c1=O)CCCC3)Nc1ccc(F)c(Cl)c1,33%
3,COc1cc2ccccc2cc1C(=O)Nc1ccc2oc(-c3ccc(F)cc3Cl)nc2c1,69%
4,CCOc1ccccc1N1CC(c2nc3ccccc3n2CCCCOc2ccccc2)CC1=O (stereo unspecified),73%
5,CCOC(=O)N1CCc2c(sc3c2c(=O)n(-c2ccc(Cl)cc2)c(=O)n3Cc2cccc(OC)c2)C1,120%
6,CCc1ccc(NC(=O)N2c3ccccc3Sc3ccccc32)cc1,1% (active)
7,COCCN1C(=O)c2[nH]nc(-c3ccccc3O)c2C1c1ccc(Cl)c(Cl)c1 (stereo unspecified),3% (active)
8,CCOc1ccc(Nc2c(S(=O)(=O)c3ccc(Cl)cc3)cnc3ccc(OC)cc23)cc1,88%
9,CCCCN1C(=O)CN(C2CCCCCC2)C(=O)C1c1ccc(OCC)c(OC)c1 (stereo unspecified),78%
10,Cc1cccc(-c2nc(CCNC(=O)Cc3ccccc3)cs2)c1,-1% (active)
11,COC(=O)c1scc(-c2ccc(C)cc2)c1S(=O)(=O)N1CCN(c2cccc(OC)c2)CC1,53%
12,Cc1ccc(N(C)C(=O)c2noc3c2CCCCC3)cc1C,73%
13,CCN(C(=O)c1ccc2c(c1)N(Cc1cccc(Cl)c1)C(=O)c1ccccc1S2=O)c1ccccc1 (stereo unspecified),0% (active)
14,Cc1ccc(CNC(=O)C2CCN(Cc3nc(-c4cccc(Br)c4)oc3C)CC2)cc1,75%
15,CC(=O)Nc1ccc(NS(=O)(=O)c2c(C(=O)N3CCC(C)CC3)c(C)n(C)c2C)cc1,-3% (active)
16,CCCN(C(=O)Cc1nc(-c2ccc(OC)cc2)no1)c1ccccc1C,87%
17,CCN(CC)C(=O)c1sc2c(c1C)c(=O)n(-c1ccc(Cl)c(Cl)c1)c(=O)n2Cc1cc(=O)n2ccccc2n1,118%
18,CCCN1C(=O)C(O)(CC(=O)c2ccc(OC)c(OC)c2)c2ccccc21 (stereo unspecified),130%
19,CC(C)CCn1c(/C=C/c2ccccc2)nc2ccccc21,-1% (active)
20,CCOC(=O)c1ccc(N2C(=O)c3n[nH]c(C)c3C2c2ccc(C(C)(C)C)cc2)cc1 (stereo unspecified),81%
21,CCN(CC)C(=O)C1=C(C)Nc2nc3ccccc3n2C1c1ccc(Br)cc1 (stereo unspecified),80%
22,CCc1ccc2nc(N(Cc3cccnc3)C(=O)c3cccs3)sc2c1,127%
23,C#CCNc1c2c(nc3nnnn13)CCCC2,104%
24,CCOC(=O)c1ccc(CN(Cc2ccccc2)S(=O)(=O)c2ccc(Cl)cc2)cc1,0% (active)
